Prx2 Sm inh = inhibitors of Schistosoma mansoni peroxiredoxin 2; S. mansoni Prx2 activity coupled to TGR/GSH (TGR is thioredoxin glutathione reductase), NADPH fluorescence loss, qHTS; Potency, µM; actives 0.07% (n = 65,000); AID 448
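Prx2 inhibition was measured as reduced NADPH consumption when electrons flowed from NADPH through TGR and glutathione to Prx2 and H2O2. Plates were read kinetically over 8 min; enzyme reagents were held at 4 deg C during dispensing.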
LT uptake inh = blocks cellular internalization of anthrax lethal toxin. Potency, µM (series often up to 40 µM), for inactives: at the highest dose activity change, negative = inhibition, most hits filed as inhibitors. Cells, anthrax lethal toxin internalization, FRET ratio (460/530). actives 0.67% (n = 70,000); further: on the % scale 0 is the no-effect control and ±100 the full control effect; nearly all actives have a fitted effect of over 50% in size
AmpC det inh = blocks E. coli AmpC beta-lactamase in presence of detergent; P00811; purified AmpC, nitrocefin hydrolysis with detergent; Potency, µM (highest dose often 28.7 µM), without a hit: top-dose activity change, negative = inhibition; actives 0.09% (n = 71,000); AID 584; active means well fitted curve in the direction sought with a large enough effect; inconclusive means small, poorly fitted or top-dose-only effect; further: on the % scale 0 is the no-effect control and ±100 the full control effect
Target sequence (P00811 whole entry, looked up): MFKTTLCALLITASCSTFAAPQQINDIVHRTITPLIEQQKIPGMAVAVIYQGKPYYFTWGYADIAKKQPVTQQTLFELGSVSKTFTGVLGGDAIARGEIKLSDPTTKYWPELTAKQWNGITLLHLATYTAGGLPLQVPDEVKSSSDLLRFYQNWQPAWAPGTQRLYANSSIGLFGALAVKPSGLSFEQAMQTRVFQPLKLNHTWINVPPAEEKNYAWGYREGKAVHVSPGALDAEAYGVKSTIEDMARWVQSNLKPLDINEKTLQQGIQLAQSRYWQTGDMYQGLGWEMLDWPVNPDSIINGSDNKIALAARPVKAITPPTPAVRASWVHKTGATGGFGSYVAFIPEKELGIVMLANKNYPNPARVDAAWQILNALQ
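E. coli AmpC (5.3 nM) in 20 mM phosphate pH 7.0 with 0.01% Triton X-100, preincubated 15 min RT with compound; nitrocefin (2 uL of 800 uM stock) hydrolysis followed by 480 nm absorbance every 20 s over 4 min.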
AmpC inh no det = AmpC beta-lactamase inhibition, detergent-free assay. P00811. AmpC nitrocefin hydrolysis, absorbance 480 nm, no detergent. Potency, µM (top dose mostly 28.7 µM), without a hit: top-dose activity change, negative = inhibition. actives 1.8% (n = 71,000); further: % of control where 0% means no effect
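AmpC, 20 mM phosphate pH 7.0; 15 min cpd preinc, RT; start with nitrocefin (800 uM stock); A480 kinetic read, 20 s intervals, 4 min. No-enzyme wells = negative control.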
The depositor's hits bear a star; [ ] = dose if it differs, or a comment. A selection: hits, their analogues and other compounds. The true share with any hit is near 2.4%. Unless noted, the call rests on the fitted dose curve. Potency means the concentration at half of the fitted maximal effect.

How did Cc1c(C(=O)O)c(O)cc2c1C(=O)c1c(O)c([C@@H]3O[C@H](CO)[C@@H](O)[C@H](O)[C@@H]3O)c(O)c(O)c1C2=O do in these assays?
Prx2 Sm inh: >57; LT uptake inh: -9%; AmpC det inh: 0%; AmpC inh no det: 51%

What do the screens show for `O=C(Nc1ccc(F)cc1F)c1cc(-c2ccco2)on1`?
Prx2 Sm inh: >57; LT uptake inh: -23%; AmpC det inh: -7%; AmpC inh no det: -13%

How did O=c1cc(-c2ccc(Cl)c(Cl)c2)[nH][nH]1 do in these assays?
Prx2 Sm inh: >57; LT uptake inh: -12%; AmpC det inh: 1%; AmpC inh no det: 13µM*[single pt active]

Results for Cn1cc(C(=O)c2ccccc2)c2ccccc21 ?
Prx2 Sm inh: >57; LT uptake inh: -23%; AmpC det inh: 10%; AmpC inh no det: 4µM*[single pt active]

Results for CCCCC#Cc1nc(NC)c2ncn([C@@H]3O[C@@H](CO)[C@H](O)[C@H]3O)c2n1 ?
Prx2 Sm inh: >57; LT uptake inh: -3%; AmpC det inh: -2%; AmpC inh no det: 33%

Results for COc1ccc(N2CSC3=C(C#N)C(c4ccc(OC)c(OC)c4)CC(=O)N3C2)c(OC)c1 (stereo unspecified) ?
LT uptake inh: 5%; AmpC det inh: 3%; AmpC inh no det: 48%

How did COc1ccccc1-c1nccc(NCc2cccs2)n1 do in these assays?
LT uptake inh: -9%; AmpC det inh: 0%; AmpC inh no det: 52%

Results for COc1cccc(-c2csc3nnc(SCC(=O)c4ccc(NC(C)=O)cc4)n23)c1 ?
Prx2 Sm inh: >57; LT uptake inh: -8%; AmpC det inh: -6%; AmpC inh no det: 12%

How did CC(C)Cc1cc(C(=O)Nc2cc(Cl)ccc2Cl)no1 do in these assays?
Prx2 Sm inh: >57; LT uptake inh: -14%; AmpC det inh: 13%; AmpC inh no det: 4µM*[single pt active]

Results for CC1CCN(c2nc3c(c(=O)[nH]c(=O)n3C)n2Cc2ccccc2)CC1 ?
Prx2 Sm inh: >57; LT uptake inh: 21%; AmpC det inh: 10%; AmpC inh no det: 0%

How did COC(=O)[C@@H]1C[C@H]1[C@@H](NC(=O)OCc1ccccc1)c1ccccc1 do in these assays?
Prx2 Sm inh: >57; LT uptake inh: 9%; AmpC det inh: -2%; AmpC inh no det: 21%

What do the screens show for `Cc1cc(C)cc(N(CC(=O)N2CCn3c2nc2ccccc23)S(=O)(=O)c2c(C)noc2C)c1`?
Prx2 Sm inh: >57; LT uptake inh: inconclusive; AmpC det inh: 11%; AmpC inh no det: 4µM*[single pt active]

What do the screens show for `COc1ccc(-n2nnnc2S(=O)(=O)CC(=O)N2CCCCC2)cc1`?
Prx2 Sm inh: inconclusive; LT uptake inh: 3.2µM*; AmpC det inh: 8%; AmpC inh no det: 11%

What do the screens show for `Cc1nn2cc(-c3ccc(Cl)cc3)nc2s1`?
Prx2 Sm inh: >57; LT uptake inh: -7%; AmpC det inh: 15%; AmpC inh no det: -8%

Results for O=C1OC(=O)[C@@H]2[C@@H]1[C@@H]1CC[C@H]2O1 ?
Prx2 Sm inh: >57; LT uptake inh: inconclusive; AmpC det inh: 12%; AmpC inh no det: -6%

Results for O=c1c(-c2ccc(Cl)cc2)coc2c(CN3CCOCC3)c(O)ccc12 ?
LT uptake inh: 6.3µM*; AmpC det inh: 9%; AmpC inh no det: -5%

Results for COc1ccc(-c2nc3cnc(N4CCOCC4)nc3n(CCc3ccccc3)c2=O)cc1 ?
Prx2 Sm inh: >57; LT uptake inh: inconclusive; AmpC det inh: -1%; AmpC inh no det: 2%

Results for Cc1nn2cc(-c3ccc(-c4ccccc4)cc3)nc2s1 ?
Prx2 Sm inh: >57; LT uptake inh: 1%; AmpC det inh: -3%; AmpC inh no det: 13µM*

What do the screens show for `CCCN1C(=O)c2cc(C(=O)NC3CCCCCC3)ccc2C1O` (stereo unspecified)?
Prx2 Sm inh: >57; LT uptake inh: -4%; AmpC det inh: 15%; AmpC inh no det: 4µM*[single pt active]

What do the screens show for `COc1cccc(C2CC(c3ccccc3)Nc3ncnn32)c1` (stereo unspecified)?
Prx2 Sm inh: >57; LT uptake inh: -29%; AmpC det inh: -1%; AmpC inh no det: 23%

What do the screens show for `O=C(CSc1nnc(-c2ccc(Cl)cc2)n1Cc1ccco1)Nc1ccc2c(c1)OCCO2`?
Prx2 Sm inh: >57; LT uptake inh: inconclusive; AmpC det inh: -6%; AmpC inh no det: active[single pt active]

Results for CC(C)Cc1cc(C(=O)NCCN2CCOCC2)no1 ?
Prx2 Sm inh: >57; LT uptake inh: -2%; AmpC det inh: 12%; AmpC inh no det: 4µM*[single pt active]

Results for CN(CC(=O)O)Cc1c[nH]c2ccccc12 ?
Prx2 Sm inh: >57; LT uptake inh: -5%[8 µM]; AmpC det inh: -4%[5.75 µM]; AmpC inh no det: -5%[5.75 µM]

What do the screens show for `N[C@@H](CCCCO)C(=O)O`?
Prx2 Sm inh: >57; LT uptake inh: 0%[8 µM]; AmpC det inh: -2%[5.75 µM]; AmpC inh no det: 2%[5.75 µM]

What do the screens show for `CCOC(=O)C1CCCN(c2c(Nc3ccc(C)c(C)c3)c(=O)c2=O)C1` (stereo unspecified)?
Prx2 Sm inh: >57; LT uptake inh: inconclusive; AmpC det inh: 13%; AmpC inh no det: 3.2µM*[single pt active]

Results for CCCCn1c2c(c3ccccc31)CCc1nonc1-2 ?
Prx2 Sm inh: >57; LT uptake inh: inconclusive; AmpC det inh: 26%; AmpC inh no det: 4µM*[single pt active]

Results for O=C(Oc1cccc(-n2cnnn2)c1)c1sc2ccccc2c1Cl ?
Prx2 Sm inh: >57; LT uptake inh: -6%; AmpC det inh: -3%; AmpC inh no det: 13µM*[single pt active]

How did O=C(c1cnn2ccccc12)N(Cc1ccco1)C1CCCC1 do in these assays?
Prx2 Sm inh: >57; LT uptake inh: 0%; AmpC det inh: 10%; AmpC inh no det: 4µM*[single pt active]

What do the screens show for `CC12C=C(/C=C/CCc3ccco3)C(C)(C1)C(CCc1ccco1)CC2=O` (stereo unspecified)?
LT uptake inh: -10%[8 µM]

How did CC(=O)OC1c2ccccc2C(=O)N1Cc1ccccc1Cl (stereo unspecified) do in these assays?
Prx2 Sm inh: >57; LT uptake inh: -5%; AmpC det inh: 9%; AmpC inh no det: 4µM*[single pt active]

Results for O=c1cc(-c2cccc(O)c2O)oc2ccccc12 ?
Prx2 Sm inh: >26; LT uptake inh: -15%; AmpC det inh: -4%; AmpC inh no det: 4%

Results for Cc1nnc(SCCc2ccccc2)[nH]c1=O ?
Prx2 Sm inh: >57; LT uptake inh: 2%; AmpC det inh: 11%; AmpC inh no det: -19%

What do the screens show for `Cn1c(C(=O)N2CCN(c3ncccn3)CC2)cc2c(=O)n(C)c3ccccc3c21`?
Prx2 Sm inh: >57; LT uptake inh: -4%; AmpC det inh: 16%; AmpC inh no det: 27%

Results for CCOC(=O)C1CCCN(CCC(=O)Nc2cccc(F)c2)C1 (stereo unspecified) ?
Prx2 Sm inh: >57; LT uptake inh: -20%; AmpC det inh: 9%; AmpC inh no det: -3%

Bioassay records as filed in PubChem.
